# Source: PubChem BioAssay (several laboratories)
# Only some compounds are listed: those with a hit (about 27% of all), similar ones and a draw of the others.
# CYP2C19 inhib = blockers of cytochrome P450 2C19 activity – biochemical, luminescence, ADME assay, primary screen. inhibition, % at 5 µM. P33261. 96,000 compounds, 21% hits. CYP2C19 Supersomes, luciferin-H EGE luminescence, 30 min. AID 778, 2007;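 active = CYP2C19 inhibition above a set limit at 5 µM in the primary screen, cut at about 50% in these data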;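 also: plate controls were negative control wells for no effect and 2.5 mM tranylcypromine positive control for full effect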
# Target sequence (P33261 whole entry, looked up): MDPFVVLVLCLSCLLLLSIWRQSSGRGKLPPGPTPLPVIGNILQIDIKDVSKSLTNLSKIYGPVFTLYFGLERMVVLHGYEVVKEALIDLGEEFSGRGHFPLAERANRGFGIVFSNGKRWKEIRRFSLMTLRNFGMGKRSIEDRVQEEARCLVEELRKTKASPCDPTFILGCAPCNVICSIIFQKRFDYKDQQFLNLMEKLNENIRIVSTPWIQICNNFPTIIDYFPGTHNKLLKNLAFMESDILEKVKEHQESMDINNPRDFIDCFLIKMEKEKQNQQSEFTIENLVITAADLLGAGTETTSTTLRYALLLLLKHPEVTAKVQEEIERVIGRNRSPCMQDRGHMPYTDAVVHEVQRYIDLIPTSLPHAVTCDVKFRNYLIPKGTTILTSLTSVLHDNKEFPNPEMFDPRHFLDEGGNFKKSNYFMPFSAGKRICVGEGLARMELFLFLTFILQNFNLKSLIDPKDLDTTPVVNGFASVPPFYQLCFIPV
# CYP2C9 activ = human CYP2C9 activators, primary screen, biochemical, luminescence; recombinant CYP2C9, luciferin-H conversion; hits give high values; factor 1 = untreated enzyme, 0 = blocked; activation factor at 5 µM; 96,000 compounds, 1.4% hits;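 active = activation factor of 2 or more for CYP2C9 at a 5 µM dose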;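 also: 0 = sulfaphenazole-blocked wells and 1 = vehicle-only wells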
# CYP2C9 inhib = blockers of cytochrome P450 2C9 activity – biochemical, luminescence, ADME assay, primary screen; CYP2C9 Supersomes, luciferin-H conversion; inhibition, % at 5 µM; 96,000 compounds, 20% hits; AID 777, 2007;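 active = blocking of liver enzyme CYP2C9 beyond about 50% at 5 µM, limit read from the data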
# EphB4 ephrin blk = EphB4-ephrin-B2 interaction antagonists, primary screen, biochemical, TNYL-RAW peptide probe, fluorescence polarization; Ephrin type-B receptor 4 (Homo sapiens), P54760; EphB4 LBD / TNYL-RAW-Alexa532 peptide; inhibition, % at 7 µM; 97,000 compounds, 0.15% hits; AID 720, 2007;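 active = inhibition above the screen-wide mean inhibition plus 3 SD, cut at about 15% in these data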;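 also: 0% = DMSO wells and 100% = excess unlabeled TNYL-RAW peptide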
# CYP2C19 act = human CYP2C19 activators, primary screen, biochemical, luminescence; activation factor at 5 µM; AID 1025, 2008; recombinant CYP2C19, luciferin-H EGE luminescence; hits give high values; 0 = fully inhibited enzyme, 1 = untreated enzyme; 96,000 tested, under 10 active;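 active = activation factor of at least 2 at 5 µM in the primary screen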;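 also: 0 = wells with 2.5 mM tranylcypromine and 1 = vehicle-only wells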
# * marks the source's active call; other numbers are inactive results; nt = no result given.
SMILES,CYP2C19 inhib,CYP2C9 activ,CYP2C9 inhib,EphB4 ephrin blk,CYP2C19 act
O=C(CN1CCCCC1)Nc1ccc(S(=O)(=O)N2CCOCC2)cc1,-3,1,-2,-3,1
Cc1ccc(CSc2nc3ccccc3c(=O)n2Cc2ccco2)cc1,nt,nt,nt,-4,nt
CCn1c(SCC(=O)Nc2nc3c(s2)CCCC3)nnc1-c1ccccc1,81*,0.1,88*,15,0.2
Cc1nc(CSc2ccc(Cl)cc2)cc(N2CCOCC2)n1,94*,0.9,12,4,0.1
CCOC(=O)c1c(C)c(C(=O)NCCOC)c(C)n1CC,21,1,-2,nt,0.8
O=C(O)CSCC(=O)Nc1ccc(S(=O)(=O)N2CCCCC2)cc1,2,0.8,16,2,1
CCOC(=O)CNC(=O)c1sc(NC(=O)c2ccccc2F)nc1C,38,0.9,14,5,0.6
COCCCNS(=O)(=O)c1ccc2c(c1)OCCO2,78*,1.5,-51,nt,0.2
COC(=O)Cc1c(C)nc2nc(NCc3ccccc3OC)[nH]n2c1=O,0,1,2,-5,1
Cc1ccc(NC(=O)COc2ccc(C(=O)NCCc3ccccc3)cc2)cc1,nt,nt,nt,-6,nt
Cc1cc(C)cc(C(=O)N2CCCCCC2)c1,28,1.4,-38,-3,0.7
COc1ccc(S(=O)(=O)Nc2cc(C(C)C)c(O)cc2C)cc1,88*,1.2,-22,-1,0.1
C=CCNC(=O)c1c2c(nc3ccccc13)-c1ccccc1CC2,23,0.4,62*,-5,0.8
O=C(NC1CCCc2ccccc21)c1cccc(S(=O)(=O)N2CCN(c3ccccc3)CC2)c1 (stereo not given),34,0.2,82*,-1,0.7
CC1(C)NC(=O)N(CCOc2cccc(Cl)c2Cl)C1=O,87*,0.7,32,2,0.1
CCOc1ccc(C2=Nn3cnnc3SC2)cc1,95*,0.7,27,7,0
CCCOc1ccccc1NC(=O)c1c(-c2ccccc2)noc1C,4,1.1,-15,4,1
COc1ccc2nc3c(cc2c1)c(NC(=O)c1cccs1)nn3CC(C)C,78*,0.1,93*,5,0.2
CC1CCc2nc(NC(=O)Cc3cccs3)sc2C1 (stereo not given),11,0.8,20,-1,0.9
COc1ccc(OC)c(S(=O)(=O)N2CCC(C(=O)NCc3ccccc3OC)CC2)c1,35,2.4*,-144,6,0.7
O=C(CN(C(=O)Cn1nnc(-c2cccs2)n1)c1cnc2ccccc2c1)NCC1CCCO1 (stereo not given),35,0.3,75*,nt,0.7
C=CCOC(=O)C1=C(C)NC(=O)NC1C1CC=CCC1 (stereo not given),98*,0.5,49,4,0
COc1ccc(NC(=O)c2c(-c3ccccc3)noc2C)c(OC)c1,46,0.7,31,-1,0.5
O=C(COC(=O)c1cccc(S(=O)(=O)N2CCOCC2)c1)Nc1ncc(C(F)(F)F)cc1Cl,27,0.8,22,-4,0.7
COc1ccc(C(=S)Nc2ccc(N(C)C)cc2)cc1,30,1.2,-20,1,0.7
SMILES,CYP2C19 inhib,CYP2C9 activ,CYP2C9 inhib,EphB4 ephrin blk,CYP2C19 act
COC(=O)N1CC(c2ccccc2)CC1=O (stereo not given),35,0.8,20,-4,0.6
CCn1c(SCC(=O)N(C(C)C)C(C)C)nnc1-c1cc2ccccc2cc1O,65*,0.4,57*,0,0.4
CCOC(=O)N=S(N)(=O)c1ccccc1 (stereo not given),-17,1.2,-16,nt,1.2
CCOc1ccc2sc(NS(=O)(=O)c3ccc(OC)c(OC)c3)nc2c1,28,0.1,92*,8,0.7
CNC(=O)c1ccc(N(Cc2ccccc2C)S(C)(=O)=O)cc1,57*,0.6,43,4,0.4
Cc1ccc(S(=O)(=O)Nc2nc3ccccc3nc2NCc2ccco2)cc1C,27,0,100*,2,0.7
Cc1c(N=C/C=C2\N(C)c3ccccc3C2(C)C)c(=O)n(-c2ccccc2)n1C,74*,1.1,-10,-1,0.3
Cc1oc(=O)c(NC(=O)c2cccc(Cl)c2)cc1C(=O)c1ccccc1,25,0.9,6,3,0.8
COc1cccc2sc(Nc3nnc(-c4ccccc4Cl)o3)nc12,-4,1.2,-20,nt,1
COc1ccccc1NC(=O)CN1CCN(CC(=O)Nc2cc(NC(C)=O)ccc2OC)CC1,41,0.8,24,-6,0.6
O=C(Cc1ccccc1)Nn1cnc2ccccc21,33,0.6,36,-7,0.7
CCC(C)NC(=O)CSc1nc(-c2cccs2)cc(C(F)(F)F)n1 (stereo not given),97*,0.1,88*,7,0
CC(C)(C)NS(=O)(=O)c1ccc(-c2csnn2)s1,93*,0.7,28,-4,0.1
COC(=O)C1=C(N)c2c(F)cccc2C1(C#N)c1ccc(F)cc1 (stereo not given),66*,0.6,37,2,0.3
COc1ccc(S(=O)(=O)N2CCCCCC2)cc1C(=O)OCC(=O)NC(N)=O,10,0.8,21,1,0.9
CCOC(=O)C1CCCN(C(=O)c2cc(Nc3ccc(OC)cc3OC)nc3ccccc23)C1 (stereo not given),64*,0,98*,1,0.4
CCC1CCc2sc(C(=O)O)cc2C1 (stereo not given),6,0.8,15,-6,0.9
O=C(NN=C1CCCCCCC1)C(=O)NC1CCCCC1,0,1,4,-7,1
Cc1cc(C)cc(NC(=O)c2ccccc2CC[N+](=O)[O-])c1,20,1,-4,3,0.8
Cc1oc2c(cc(NS(=O)(=O)c3ccc4c5c(cccc35)C(=O)N4)c3ccccc32)c1C(=O)OC(C)C,39,0.1,89*,-3,0.6
CCCCn1c(-c2ccsc2)nc2c1c(=O)[nH]c(=O)n2CCC,17,0.8,23,-6,0.8
CCN(CC)c1ccc(C2C(C(=O)OCCOC(C)C)=C(C)NC3=C2C(=O)CCC3)cc1 (stereo not given),27,0.7,25,-1,0.7
CC(C)(C)c1nc(S(=O)(=O)c2ccc(Cl)cc2)c(N2CCOCC2)o1,13,1,0,-2,0.9
Cc1c(C(=O)OCC2CCCO2)[nH]c2c1C(=O)CC(c1ccco1)C2 (stereo not given),69*,0.1,92*,0,0.3
C=CCn1c(SCC(=O)NC2CCS(=O)(=O)C2)nc2scc(C3CC3)c2c1=O (stereo not given),36,0.3,72*,3,0.6
Cn1ccnc1SCC(=O)Nc1ccc2ccccc2c1,93*,0.8,19,-10,0.1
O=C(C1CCCN(S(=O)(=O)c2ccc(Br)s2)C1)N1CCCCCC1 (stereo not given),63*,0.9,12,4,0.4
CCN(CC)S(=O)(=O)c1csc(C(=O)Nc2ccccn2)c1,67*,0.2,81*,2,0.3
COc1ccc(-c2nc3ccccc3c(=O)n2CCCn2ccnc2)cc1,45,0.8,25,nt,0.5
